How the values were obtained:
Settings in all cases: concentration: 1 μM,replicates: in singlicate; n = 1
PCTK2 = tested on: T1, PCTK2
T1 construct: gene CDK17

PCTK3 = tested on: T2, PCTK3
T2 construct: gene CDK18

PDGFRA = tested on: PDGFRA
PDGFRB = tested on: PDGFRB
PDPK1 = tested on: PDPK1
PFTAIRE2 = tested on: PFTAIRE2
PFTK1 = tested on: T3, PFTK1
T3 construct: gene CDK14

PHKG1 = tested on: PHKG1
PHKG2 = tested on: PHKG2
PIK3C2B = tested on: PIK3C2B
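Further: KINOMEscan kinase panel screen.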

SMILES	%Inh (PCTK2)	%Inh (PCTK3)	%Inh (PDGFRA)	%Inh (PDGFRB)	%Inh (PDPK1)	%Inh (PFTAIRE2)	%Inh (PFTK1)	%Inh (PHKG1)	%Inh (PHKG2)	%Inh (PIK3C2B)
CCn1c(-c2nonc2N)nc2cncc(Br)c21 [SB-738004]	14%	6%	50%	18%	6%	10%	25%	0%	0%	0%
COc1cc(Nc2nccc(N3CCC(NC(=O)c4cccc(C#N)c4)C3)n2)cc(OC)c1OC (stereo not shown) [GSK1379751]	0%	0%	0%	70%	0%	0%	3%	0%	0%	0%
Cc1nnc(-c2ccc3occ(-c4ccc(S(C)=O)cc4)c3n2)o1 (stereo not shown)	2%	0%	0%	0%	2%	0%	0%	0%	16%	0%
NC(=O)Nc1sc(-c2ccc(F)cc2)cc1C(N)=O [GW789449]	100%	0%	5%	54%	13%	16%	0%	1%	0%	40%
Cc1ccc(Nc2ccnc(Nc3ccc4c(c3)CS(=O)(=O)C4)n2)cc1O.Cl [GW579362]	35%	16%	92.8%	100%	38%	15%	27%	0%	1%	4%
COc1ccc(Nc2nccc(N3CCC(NC(=O)c4cccc(C#N)c4)C3)n2)cc1 (stereo not shown) [GSK1379730]	0%	3%	0%	4%	26%	0%	0%	0%	0%	0%
O=C(Nc1cccc(C(F)(F)F)c1)c1cccc(Oc2ccc3nccn3n2)c1	0%	0%	98.5%	99.9%	13%	0%	0%	33%	0%	99.3%
C[C@@H](Oc1cc(-n2cnc3cc(-c4ccncc4)ccc32)sc1C(N)=O)c1ccccc1Cl [GSK479719]	0%	15%	67%	95.1%	40%	17%	18%	0%	16%	0%
CCOC(=O)N1CCC(n2cnc(-c3ccc(F)cc3)c2-c2ccnc(N)n2)CC1 [SB-219952]	9%	32%	14%	23%	7%	25%	17%	0%	0%	56%
Cl.Nc1n[nH]c2cc(-c3ccccn3)ccc12 [GSK2189892]	13%	0%	0%	16%	0%	5%	6%	0%	0%	0%
CNC(=O)c1ccccc1Nc1nc(Nc2cccc(CS(C)(=O)=O)c2)ncc1C.O=CO [GSK1520489]	0%	18%	94%	99.9%	49%	0%	16%	63%	49%	0%
C[C@@H](Oc1cc(-n2cnc3ccc(-c4ccncc4)cc32)sc1C(N)=O)c1ccccc1Cl [GSK483724]	0%	47%	8%	54%	0%	22%	26%	9%	0%	88%
CS(=O)c1ccc(-c2coc3ccc(-c4n[nH]c(=O)o4)cc23)cc1 (stereo not shown)	2%	0%	10%	0%	0%	0%	4%	0%	6%	8%
CC(=O)Nc1nc2cnc(Nc3cc(NC(=O)c4cccc(CC(C)(C)C#N)c4)ccc3C)nc2s1	47%	29%	99%	100%	39%	31%	14%	19%	0%	14%
CN1CCN(CCCNc2nccc(-c3c(-c4ccc(F)cc4)nn4cc(C(N)=O)ccc34)n2)CC1 [GW622475]	20%	12%	0%	63%	0%	33%	11%	14%	26%	8%
CCN1CCN(CCCC(=O)Nc2n[nH]c3nc(-c4ccc(O)cc4)c(Br)cc23)CC1 [SB-731579]	40%	41%	39%	99.4%	0%	11%	31%	0%	2%	0%
c1ccc(Oc2ccc(Nc3ccnc4ccc(-c5ccccn5)cc34)cc2)cc1 [GW407034]	0%	17%	0%	34%	0%	0%	15%	0%	0%	4%

SMILES	%Inh (PCTK2)	%Inh (PCTK3)	%Inh (PDGFRA)	%Inh (PDGFRB)	%Inh (PDPK1)	%Inh (PFTAIRE2)	%Inh (PFTK1)	%Inh (PHKG1)	%Inh (PHKG2)	%Inh (PIK3C2B)
COc1cccc(CNC(=O)NC2CCN(c3ccnc(Nc4cc(OC)c(OC)c(OC)c4)n3)C2)c1 (stereo not shown) [GSK1379765]	0%	0%	6%	51%	4%	16%	11%	15%	0%	0%
COc1cccc(OC)c1C(=O)Nc1cccc(-c2nn3ccccc3c2-c2ccnc(Nc3cccc(F)c3)n2)c1 [GSK361065]	0%	3%	0%	90.2%	4%	2%	3%	1%	2%	0%
C[C@@H]1CCN(C(=O)N2CCCC2)C[C@@H]1N(C)c1ncnc2[nH]ccc12	0%	0%	21%	19%	0%	0%	0%	0%	5%	0%
CC(C(=O)NC1CCN(c2ccnc(Nc3ccc(F)cc3)n2)C1)c1ccc(Cl)cc1 (stereo not shown) [GSK1379713]	0%	12%	3%	7%	0%	24%	2%	0%	0%	0%
CSc1nccc(-c2c(-c3ccc(F)cc3)ncn2CCCN2CCOCC2)n1.Cl [SB-217146]	0%	0%	0%	12%	10%	0%	0%	11%	0%	0%
Cc1ccc(C(=O)Nc2ccc(Oc3ccc4nc(NC(=O)C5CC5)cn4c3)c(F)c2)c(=O)n1-c1ccccc1	2%	0%	98.2%	96.5%	0%	9%	0%	26%	0%	0%
COc1cc2c(Nc3ccc(NC(=O)c4ccccc4)cc3)ncnc2cc1OCCCN1CCOCC1 [GSK301329]	0%	28%	24%	55%	0%	10%	12%	0%	0%	0%
CS(=O)(=O)c1cccc(CNc2nc(Nc3ccc4c(c3)[C@@H]3C[C@@H]4CNC3=O)ncc2C(F)(F)F)c1	0%	0%	9%	73%	0%	18%	0%	0%	0%	0%
CC(=O)Nc1ccc(-c2cc3ncnc(SCC(=O)O)c3s2)cc1	0%	24%	64%	88%	0%	4%	0%	21%	3%	6%
NC(=O)c1ccc(-c2cc3ncnc(SCC(=O)O)c3s2)cc1	0%	2%	71%	80%	0%	0%	7%	0%	1%	0%
Cc1cccc(-c2nc(Nc3ccncc3)c3sccc3n2)n1 [GW869641]	0%	0%	36%	27%	7%	5%	0%	0%	5%	29%
COC(=O)c1cccc(NC(=O)NC2CCN(c3ccnc(NCc4ccc(F)cc4)n3)CC2)c1 [GSK1379860]	0%	33%	14%	7%	5%	0%	7%	0%	0%	0%
C[C@@H]1CNc2c(sc3ccc4nc(-c5ccncc5)ccc4c23)C(=O)N1	6%	0%	72%	56%	0%	0%	0%	39%	55%	0%
Cc1ccc2c(-c3ccnc(Nc4ccc(C(F)(F)F)cc4)n3)cnn2n1 [GW819776]	12%	0%	0%	45%	0%	12%	0%	18%	0%	0%
CCNCC(Cc1ccccc1)NC(=O)c1cc(Br)c(-c2ccnc3[nH]ccc23)s1.Cl.Cl (stereo not shown) [GSK1383280]	15%	0%	51%	75%	0%	0%	21%	27%	20%	0%
O=C(Nc1ccccc1)c1cccc(Oc2ccc3nccn3n2)c1	0%	38%	66%	99.3%	0%	0%	38%	15%	0%	0%
CN(c1cccc(CNc2nc(Nc3ccc4c(c3)CC(=O)N4)ncc2C(F)(F)F)c1)S(C)(=O)=O	2%	4%	34%	72%	65%	10%	17%	40%	18%	0%

— PMC5540273 (PLoS ONE, 2017)
